The list is not random: actives were taken first. Their share in the collection is about 2.8%.
KDM5B inh: KDM5B demethylase inhibition; Q9UGL1; KDM5B demethylase, FDH-coupled NADH fluorescence (FDH is formaldehyde dehydrogenase); Potency, µM (highest dose often 57.7 µM), hits mostly inhibitors; hit rate 2.6% among 220,000; note: potency is the fitted concentration of half-maximal effect; 0% is about no effect; nearly all actives have a fitted effect of over 70% in size
Target sequence (Q9UGL1 whole entry, looked up): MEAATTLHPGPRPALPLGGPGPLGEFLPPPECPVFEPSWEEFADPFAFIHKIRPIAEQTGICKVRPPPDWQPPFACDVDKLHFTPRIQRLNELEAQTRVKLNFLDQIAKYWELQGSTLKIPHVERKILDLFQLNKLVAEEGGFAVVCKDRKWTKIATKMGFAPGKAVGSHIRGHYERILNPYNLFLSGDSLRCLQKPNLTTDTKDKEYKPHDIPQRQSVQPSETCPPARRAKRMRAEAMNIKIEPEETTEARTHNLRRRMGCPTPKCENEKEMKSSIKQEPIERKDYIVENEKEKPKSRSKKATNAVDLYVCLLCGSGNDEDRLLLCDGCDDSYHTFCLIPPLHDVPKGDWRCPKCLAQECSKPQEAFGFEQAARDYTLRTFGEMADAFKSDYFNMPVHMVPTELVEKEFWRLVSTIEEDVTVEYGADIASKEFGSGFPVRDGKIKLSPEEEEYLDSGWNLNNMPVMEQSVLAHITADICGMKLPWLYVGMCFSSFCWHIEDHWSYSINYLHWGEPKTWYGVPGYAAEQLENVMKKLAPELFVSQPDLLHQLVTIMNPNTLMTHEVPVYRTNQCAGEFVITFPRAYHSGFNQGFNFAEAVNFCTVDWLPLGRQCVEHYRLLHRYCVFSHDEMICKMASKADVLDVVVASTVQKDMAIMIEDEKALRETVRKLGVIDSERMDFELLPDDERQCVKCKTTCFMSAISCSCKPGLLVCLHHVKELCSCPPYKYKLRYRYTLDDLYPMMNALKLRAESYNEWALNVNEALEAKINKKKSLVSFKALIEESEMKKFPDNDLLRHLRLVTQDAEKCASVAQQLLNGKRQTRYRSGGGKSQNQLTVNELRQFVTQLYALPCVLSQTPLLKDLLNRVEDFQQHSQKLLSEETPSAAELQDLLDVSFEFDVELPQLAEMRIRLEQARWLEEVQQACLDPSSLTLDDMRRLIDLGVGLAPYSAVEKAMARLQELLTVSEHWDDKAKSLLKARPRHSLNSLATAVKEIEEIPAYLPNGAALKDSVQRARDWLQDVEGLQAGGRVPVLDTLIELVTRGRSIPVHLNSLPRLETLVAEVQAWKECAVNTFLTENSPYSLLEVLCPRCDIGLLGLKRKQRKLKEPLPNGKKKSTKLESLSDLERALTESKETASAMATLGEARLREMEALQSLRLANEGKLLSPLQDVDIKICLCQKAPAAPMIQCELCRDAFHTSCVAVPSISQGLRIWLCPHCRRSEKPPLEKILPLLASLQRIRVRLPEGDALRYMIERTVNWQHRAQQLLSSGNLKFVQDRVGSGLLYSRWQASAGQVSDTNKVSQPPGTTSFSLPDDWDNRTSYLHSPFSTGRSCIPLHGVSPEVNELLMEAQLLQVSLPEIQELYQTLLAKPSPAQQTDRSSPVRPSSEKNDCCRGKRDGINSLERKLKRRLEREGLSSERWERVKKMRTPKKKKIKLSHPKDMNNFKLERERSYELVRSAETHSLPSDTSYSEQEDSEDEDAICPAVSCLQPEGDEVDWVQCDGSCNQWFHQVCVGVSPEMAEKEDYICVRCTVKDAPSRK
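Coupled FDH/NAD⁺ fluorescence readout. KDM5BΔAP 200 nM final; compound titration, 10 min RT preincubation; substrate mix 12.5 µM H3K4me3, 25 µM 2-OG, 50 µM Fe(II), 100 µM ascorbate, 0.25 mM NAD⁺, 0.25 U/mL FDH; ΔRFU over 30 min.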
SNCA viab count: reduces viability of HEK-293 SNCA reporter cells; HEK-293-SNCA-luc viability, GF-AFC fluorescence, 24 h; Potency, µM (top dose mostly 57.1 µM), inactives show top-dose activity change, negative = cytotoxicity, usual class: cytotoxic; hit rate 0.12% among 150,000;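 note: potency is the fitted concentration of half-maximal effect; 0% = DMSO-treated cells and -100% = medium-only wells without cells; nearly all actives have a fitted effect of over 30% in size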
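HEK-293-SNCA-luc cells (1500/well) plated 24 h, then exposed 24 h to a dilution series; GF-AFC added 30 min at 37C, fluorescence 405/540 nm; normalised to medium-only and DMSO wells, Hill fit.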
IP6K1 inh: blocks human inositol hexakisphosphate kinase 1; activity change, % (series mostly up to about 58 µM); AID 1645851; Q92551; IP6K1 kinase, ADP-Glo luminescence, 2 h; active compounds read low; hit rate 0.81% among 140,000; in the data active = activity change below about -25%; note: % is set by controls: 0 for no effect and ±100 for the full control effect
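ADP-Glo luminescence measures ADP made by human IP6K1 during a 2 h RT reaction with ATP/IP6 (mix at 1.3 mM/130 uM); top library doses 57.5 and 19.1 uM final.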
SNCA expr inh: inhibitors of alpha-synuclein (SNCA) gene expression. HEK-293 SNCA-luciferase knock-in, luminescence, 24 h. Potency, µM (titrated, usually from 57.2 µM), for inactives: top-dose activity change, negative = inhibition, actives largely listed as inhibitors. hit rate 0.17% among 140,000. AID 1671194;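 note: potency is the fitted concentration of half-maximal effect; plate controls were DMSO cells for no effect and cell-free wells for full effect; nearly all actives have a fitted effect of over 45% in size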
IP6K1 conf: human IP6K1 inhibition, confirmatory; shares compounds with IP6K1 inh; recombinant IP6K1 kinase, ADP-Glo luminescence, 2 h; Potency, µM (series often up to 49 µM), inactives show at the top dose activity change, negative = inhibition, most hits filed as inhibitors; hit rate 13% among 1,200; note: potency is the fitted concentration of half-maximal effect; % is set by controls: 0 for no effect and ±100 for the full control effect; nearly all actives have a fitted effect of over 65% in size
The depositor's hits bear a star; i = inactive; ? = inconclusive; / = not tested or not shown; ! = not confirmed by another sample; [ ] = another dose, or the depositor's remark. Unless noted, calls come from the whole dose curve; as a rule, active = well fitted curve in the direction sought with a large enough effect; inconclusive = small, poorly fitted or top-dose-only effect, or another doubt; inactive = no such curve, though single readings can be large; an effect the other way counts as inactive or inconclusive.

SMILES	KDM5B inh	SNCA viab count	IP6K1 inh	SNCA expr inh	IP6K1 conf
COc1ccc(NC(=O)Cn2c(=O)n(-c3ccc(F)cc3)c(=O)c3c2cc(C)n3C)cc1OC	i	?	0	-13%	/
COc1ccc(-c2cnc3[nH]cc(CC(N)=O)c3c2)cc1OC	?	-7%[87.6 µM]	-31*	16%[87.6 µM]	?
Cn1nnnc1Sc1ncnc2scc(-c3ccc(Br)cc3)c12	/	/	/	/	-9%
COc1ccc(-c2cc3c(=O)n(CCNC(=O)Cc4cccs4)ccn3n2)cc1	?	-8%	4	5%	/
CN(Cc1ccccc1)C(=O)c1cc(-c2ccncc2)nc2ccccc12	i	/	/	/	/
CN(C)C(=O)c1cc(-c2ccc(Cl)cc2)cn1C	i	-7%	-33*	58%	?
COCCNC(=O)c1ccc2c(c1)N(C)C(CC(=O)NCC(C)C)CO2 (stereo unspecified)	?	3%	16	-4%	/
CCN(CC)C(=S)SSC(=S)N(CC)CC	/	?	-56*!	?	8.9µM*
CN(C)CC(O)c1cc2n(n1)CCCN(C(=O)c1cccn1C1CC1)C2 (stereo unspecified)	i	2%	17	-31%	/
COc1ccc(C(=O)N2CCC(N3CC4(CCCCC4)C3c3ccncc3)CC2)c(OC)c1 (stereo unspecified)	/	-10%	-4	33%	/
Cn1nc2n(c1=O)CCN(C(=O)c1cccc(C#N)c1)CC2	i	0%	1	-12%	/
NC(=O)Cc1c[nH]c2ncc(-c3ccc(Oc4ccccc4)cc3)cc12	?	-13%[87.6 µM]	-42*	-15%[87.6 µM]	?
COc1cc(OC)cc(C(=O)Nc2cc(-c3nc4ccccc4[nH]3)ccc2C)c1	?	?	-25*	-9%	14%
Cc1ccc(C(=O)N2CCCC3(C2)C(=NC2CCCC2)NC(=O)N3c2cccnc2)cc1 (stereo unspecified)	i	2%	-9	39%	/
O=C(CC1CCCC1)N1CCC(Nc2cccnc2)C1 (stereo unspecified)	?	-4%	8	-3%	/
COc1coc(CN2Cc3[nH]cnc3CC2C(=O)O)cc1=O (stereo unspecified)	i	-9%	7	-6%	/
Cc1ccccc1-c1nc(NCc2cccs2)c2ccccc2n1	/	-27%	/	-19%	-2%
COC[C@H]1C[C@@H](N(C)C)[C@H](O)[C@@H]1O	i	4%[87.6 µM]	-25*	18%[87.6 µM]	?
CC(C)Nc1cc(-c2c[nH]c(C(=O)N[C@H](CO)c3cccc(Cl)c3)c2)c(Cl)cn1	/	-22%	-19	?	/
CCc1nc2ccc(C(=O)NCc3ccc(N(C)C)cc3)cc2nc1CC	i	-1%	-26*	12%	-16%
Cc1cc(NC(=O)Cn2c(=O)nc(-c3ccccc3F)c3cc(Cl)ccc32)ccc1Br	i	4%	-25*	17%	10%
COc1ccc(Nc2cc3c(cn2)NCCN(Cc2ccccc2)C3)cn1	?	-3%[87.6 µM]	-25*	?	-18%
CCc1ccc(CNC(=O)C2CCCN(S(=O)(=O)c3ccc4c(ccn4C)c3)C2)cc1 (stereo unspecified)	i	4%	-26*	-23%	-4%
Cc1ccc(-c2nc(S(=O)(=O)c3ccc(C)cc3)c(N3CCCCC3)o2)cc1	?	0%	-29*	0%	?
COc1ncccc1CN1CCC2(CC1)OC(=O)N(Cc1ccccc1C#N)C2(C)c1ccccc1 (stereo unspecified)	i	-11%	-10	-16%	/
SMILES	KDM5B inh	SNCA viab count	IP6K1 inh	SNCA expr inh	IP6K1 conf
CSc1ccc(-c2noc(-c3ncn4c3COC(c3ccc(F)cc3)C4)n2)cc1 (stereo unspecified)	i	1%	-4	4%	/
CC(Sc1nnc(N2CCCCC2)n1-c1ccccc1)c1nc(-c2ccco2)no1 (stereo unspecified)	i	/	/	/	/
Cc1ccc(S(=O)(=O)Nc2cccc(-c3cn4cccc(C)c4n3)c2)cc1	i	-21%	-26*	29%	-2%
CCN(CC)c1cc(CCC(=O)O)ccn1	i	4%	-9	6%	/
Cc1ccc2c(c1)N(C(=O)N1CCC(C(=O)NCCC3=CCCCC3)CC1)CC(C)O2 (stereo unspecified)	i	4%	-39*	-5%	-11%
COc1ccc(CNC(=O)N2CCC(Cc3nc(-c4ccncc4)n[nH]3)C2)cc1 (stereo unspecified)	i	5%	3	-17%	/
CN(C)c1ccc(CN2CCCC3(C2)C(=NC2CCCCC2)NC(=O)N3c2cc(F)cc(F)c2)cc1 (stereo unspecified)	i	?	-11	?	/
COc1ccc(C2CC(=O)Nc3nc(N)sc32)cc1OC (stereo unspecified)	i	/	/	/	/
CCOC(=O)c1c(C)[nH]c(C(=O)Cn2nnc(-c3cccc(C(F)(F)F)c3)n2)c1C	i	/	/	/	/
Cn1cncc1C(N)(c1ccc(Cl)cc1)c1ccc2c(c1)c(-c1cccc(Cl)c1)cc(=O)n2C (stereo unspecified)	/	9.5µM*	-26*	/	?
CN(C)c1cc(=O)c2ccnc(N3CCN(c4ccccn4)CC3)c2o1	i	8%[87.6 µM]	-27*	-7%[87.6 µM]	?
COc1cc2ccccc2cc1C(=O)Nc1ccc2oc(-c3cccc(C)c3)nc2c1	?	5%	-28*	20%	25%
Cn1cc(CNc2ccc(-c3nc(-c4cccc(C(F)(F)F)c4)no3)cn2)cn1	?	-14%	-33*	60%	?
COCc1cc(=O)n(CC(=O)Nc2ccc(Br)cc2)c(N2CCOCC2)n1	i	-10%	11	16%	/
COc1cccc(Nc2cc(-c3cccs3)nc3c(C)noc23)c1	35µM*	8%[87.6 µM]	-25*	-20%[87.6 µM]	?
CCC(=O)c1c(O)cc(O)cc1O	/	35%[23.9 µM]	-29*	12%[25.6 µM]	?
Cc1ccc(S(=O)(=O)c2nc(-c3ccccc3)oc2N2CCCCCC2)cc1	i	-27%	11	-12%	/
Cc1ccccc1Cn1cc(CCC(=O)NCc2cccc(Br)c2)c2ccccc21	?	?	-29*	-18%	10%

From PubChem
